Screening results (PubChem BioAssay)
Most compounds without a hit are left out; they make up all but 3.9% or so of the library.
SUMO HTRF inh – SUMOylation inhibition | P63279 | HTRF SUMOylation assay, SAE1/SAE2 + UBC9, in vitro | inhibition, % at 35 µM | actives 0.36% (n = 290,000); in the data active = inhibition above about 50%, passing the limit was not always enough
Target sequence (P63279 whole entry, looked up): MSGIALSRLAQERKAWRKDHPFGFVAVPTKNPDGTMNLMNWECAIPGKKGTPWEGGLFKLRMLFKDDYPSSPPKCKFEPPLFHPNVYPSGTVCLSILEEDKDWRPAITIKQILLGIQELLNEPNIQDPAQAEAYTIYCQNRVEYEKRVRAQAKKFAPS
NTR1 ag – NTR1 (human) agonism; activation, % at 20 µM; NTR1-U2OS beta-arrestin-GFP spot imaging, agonist mode; P30989; actives 0.17% (n = 330,000);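 active = activation at or above 40% of the spot to cytoplasm intensity ratio, with at least 20 cells analyzed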;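 note: 0% = DMSO without peptide and 100% = 100 nM NTR1 peptide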
Cardio protect – myocardial damage modulation in H9c2 cells | H9c2 cardiomyocytes, H2O2 injury protection, ATPLite, 2 h | protection from H2O2 cell death, % at 20 µM | actives 0.63% (n = 360,000) | AID 588492;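 active = compounds giving at least 50% protection of heart cells from peroxide-induced death in the single-dose screen, raw or plate-pattern-corrected value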;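 note: 0% = DMSO wells with peroxide and 100% = DMSO wells without peroxide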
ALR inh – inhibitors of human sulfhydryl oxidase ALR. P55789. purified ALR, DTT oxidation, H2O2 HRP-luminol luminescence. inhibition, % (test concentration not listed). actives 3.8% (n = 290,000). AID 485317;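 active = mean replicate inhibition above about 79%, with every replicate also reaching it, limit read from the data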
Target sequence (P55789 whole entry, looked up): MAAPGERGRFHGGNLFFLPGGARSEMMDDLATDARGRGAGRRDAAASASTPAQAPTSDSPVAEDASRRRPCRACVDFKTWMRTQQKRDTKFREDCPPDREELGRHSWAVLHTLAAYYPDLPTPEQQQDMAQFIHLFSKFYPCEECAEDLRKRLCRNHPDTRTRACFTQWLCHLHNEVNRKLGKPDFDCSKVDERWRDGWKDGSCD
* marks the source's active call; other numbers are inactive results; ? = inconclusive; nt = no result shown.

SMILES	SUMO HTRF inh	NTR1 ag	Cardio protect	ALR inh
CC(=O)NNC(=O)c1cc2c3ccccc3n(C)c2s1	19	0	-1	20
CC(C)C[C@@H](CSc1ccccc1)N1CCN(CCc2ccccc2)CCC1=O	3	4	-3	-3
Cc1ccc(OCC(=O)NCCNC(=O)COc2ccc(C)cc2)cc1	10	0	-5	-3
Cc1cc(Nc2nc3ccccc3nc2Cl)n(-c2ccccc2)n1	-3	3	5	96*
COCCN1CCN(C(=O)c2cc(COc3ccc(F)cc3F)on2)CC1	10	0	1	-7
CCC(C)NS(=O)(=O)c1ccc(S(=O)(=O)Nc2cc3c(cc2C(C)=O)OCO3)cc1 (stereo not given)	11	0	-11	-5
O=S(=O)(c1ccc(N2CCC(c3ccc(Cl)cc3)=N2)cc1)N(CCO)CCO	41	8	9	98*
COc1ccc(Cl)cc1C(=O)Nc1cccc(-c2ccc3nncn3n2)c1	51*	-2	-3	-6
COc1ccc(NC(=O)Nc2cccc(C)n2)cc1	-5	0	-4	-8
Cc1ccc(-c2nc(CN3CCN(C(=O)C4CCCO4)CC3)cs2)cc1 (stereo not given)	-7	-1	-7	99*
CSc1nnc(-c2cc3c(s2)-c2ccccc2CC3)o1	15	5	-20	-10
Cc1cccc(-n2c(O)c(C=Nc3ccccc3O)c3ccccc3c2=O)n1	5	3	12	98*
c1ccc(-c2cc3c(N4CCCC4)ncnc3s2)cc1	0	3	8	1
CCOC(=O)c1nn(-c2ccc3c(c2)CCN3C(C)=O)cc1O	52*	1	-11	?
Cc1cc(NS(=O)(=O)c2ccc(NC(=O)CSc3nc4ncccc4[nH]3)cc2)nc(C)n1	4	1	-2	99*
O=C(O[C@@H]1OC2COC(=O)c3cc(O)c(O)c(O)c3-c3c(cc(O)c(O)c3O)C(=O)O[C@@H]([C@H]1O)[C@@H]2O)c1cc(O)c(O)c(O)c1	89*	nt	-1	99*
CN(C)/C=N/c1nc2nccc(-c3ccc(F)cc3)n2n1	52*	-1	9	-5
CO[C@H]1/C=C/O[C@@]2(C)Oc3c(C)c(O)c4c(O)c(c(C=NN5CCN(C)CC5)c(O)c4c3C2=O)NC(=O)/C(C)=C\C=C\[C@H](C)[C@H](O)[C@@H](C)[C@@H](O)[C@@H](C)[C@H](OC(C)=O)[C@@H]1C	nt	4	-5	-46
CN(CCOc1ccc(Cl)cc1)C(=O)c1ccc(S(=O)(=O)N2CCOCC2)cc1	8	2	2	-4
CCOc1ccc(C2NC(=O)C(C#N)=C(S)N2c2ccc(OC)cc2)cc1OC (stereo not given)	-1	-1	9	97*
CC(=O)Nc1cccc(C(=O)OCC(=O)NC(C)c2ccc(F)cc2)c1 (stereo not given)	11	2	4	1
CN1C(=O)NC(c2ccc(O)cc2)C2=C1CN(c1ccc(O)cc1)C2=O (stereo not given)	9	0	-7	99*
CCCCOc1ccc(/C(N)=N/O)cc1	17	0	-8	99*
COc1ccc(NC2CCCN(C(=O)c3ccccc3C(F)(F)F)C2)cc1 (stereo not given)	-2	1	2	99*
Cn1c(SCC(=O)Nc2cccc3ccccc23)nc(O)cc1=O	6	0	4	98*
SMILES	SUMO HTRF inh	NTR1 ag	Cardio protect	ALR inh
CC(=O)c1c(C)[nH]c(C(=O)COc2ccc3ccc(=O)oc3c2)c1C	nt	0	28	1
Cc1sc2nc(SCC(=O)N3CCOCC3)[nH]c(=O)c2c1C	13	-3	61*	39
O=C(CN1CCOc2ccccc21)NC1CC1	nt	1	12	87*
O=C(CSc1nc2ccccc2c(=O)n1-c1ccc(Cl)c(Cl)c1)Nc1ccc2c(c1)CCC2	nt	nt	-8	nt
CCn1c(SCC(N)=O)nc2ccccc2c1=O	-13	0	10	-13
COC(=O)c1ccc(NC(=O)CSc2nn3c(=O)c(C)nnc3s2)cc1	14	1	0	93*
O=C(CSc1ccc(F)cc1)N1CCN(S(=O)(=O)c2ccccc2)CC1	19	-1	5	nt
Cc1ncc(CO)c2cc(C(=O)Nc3ccccc3Cl)c(=Nc3cccc(C(N)=O)c3)oc12	-16	11	61*	-12
O=c1ccn(Cc2ccccc2)c2ccccc12	23	1	-5	nt
C#CCNC(=O)C1CCN(c2cc(C)nc(-c3ccccc3)n2)CC1	18	-1	4	nt
CCCn1c(=O)c(C(=O)Nc2ccccc2)c(O)c2ccccc21	15	5	57*	-8
